Experimental data as given in PubChem BioAssay AID489025 (Southern Research Specialized Biocontainment Screening …, 2010).
The whole screen tested about 2,300 compounds, of which about 790 (34%) were called active. No rule for the calls is given here. The list shows a part of the results. Potency and affinity values are given separately.

Test: THP-1 cell cytotoxicity, dose response, cytotoxicity control for non-replicating M. tuberculosis project (AID 489025)
Settings: THP-1 cell viability; series mostly up to 40 µM; viability: at the top concentration

SMILES	viability
Cc1cccc(N2CCN(Cc3ccc([N+](=O)[O-])o3)CC2)c1C	70.8% (inactive)
CCCCOC(=O)c1ccc(NC(=O)c2nn(C)cc2Br)cc1	85.9% (inactive)
O=C(N/N=C/c1ccc[nH]1)c1ccncc1	123% (inactive)
O=C1NCC(O)=C1C=Nc1ccccc1O	82% (inactive)
Cc1[nH]nc2c1C(c1ccc(-c3ccc(Cl)cc3)o1)C(C#N)=C(N)O2 (stereo not drawn)	86.4% (inactive)
Cc1ccc(NCCC(=O)c2cccs2)cc1Cl	110% (inactive)
CC1(C)CC(=O)C=C(Nc2ccccc2N)C1	123% (inactive)
Nc1ccccc1Nc1ccccc1	85.8% (inactive)
CSCCOC(=O)COc1ccc(/C=N/NC(=O)c2c(Cl)cnn2C)cc1	101% (inactive)
CCOC(=O)CC(NS(=O)(=O)Cc1ccccc1)c1ccc(C)cc1 (stereo not drawn)	70.9% (inactive)
CCCCC1CCC(C(=O)Nc2ccc(S(=O)(=O)Nc3nccs3)cc2)CC1 (stereo not drawn)	71.5% (inactive)
COC(=O)COc1ccc(S(=O)(=O)N2CCCCCC2)cc1	94.7% (inactive)
CC1(C)Oc2ccc(NC(=O)C3COc4ccccc4O3)cc2O1 (stereo not drawn)	96.3% (inactive)
CC(C)(C)NC(=O)c1ccc(NC(=O)c2ccccc2-c2ccccc2C(=O)O)cc1	122% (inactive)
CCc1nnc(NC(=O)c2cc3ccccc3oc2=O)s1	120% (inactive)
COC(=O)COc1ccc2c(=O)c(-c3ccccc3OC)coc2c1	107% (inactive)
O=C(COC(=O)c1cc2ccccc2oc1=O)Nc1ccc(F)cc1F	108% (inactive)
O=C(CCSc1ccc(Cl)cc1)NC1CCCC1	104% (inactive)
CCc1ccc(NC(=O)COc2ccc3c(c2)OCO3)cc1	102% (inactive)
COc1ccc(C(=O)COC(=O)CCC(=O)c2cccs2)cc1	106% (inactive)
Cc1nc(C(=O)Nc2ccccc2)sc1C(=O)Nc1ccccc1	76.8% (inactive)

SMILES	viability
CC1=CC2=NC(=O)/C(=C\c3ccc(OC(=O)c4ccco4)cc3)C(=N)N2O1	110% (inactive)
CCOC(=O)c1ccc(COC(=O)c2cc3ccccc3oc2=O)o1	104% (inactive)
Cc1cccc(OCC(=O)NNC(=O)c2cc3ccccc3oc2=O)c1	115% (inactive)
COc1cccc(OCC(=O)NNC(=O)C(=O)Nc2cccc(C)c2)c1	101% (inactive)
O=c1oc(-c2ccccc2[N+](=O)[O-])nc2ccccc12	89.1% (inactive)
O=C(NNC(=O)c1ccccc1F)c1ccc(-c2ccc(Cl)cc2)o1	103% (inactive)
CCOc1ccc(C(=O)Nc2ccc(N3CCN(C)CC3)cc2)cc1Br	91.3% (inactive)
O=C(NC1=NCCS1)c1ccc(-c2ccc(Cl)cc2)o1	81.5% (inactive)
NC(=O)c1ccc(-c2ccc(Br)cc2)o1	98.7% (inactive)
CC(=O)N1CCN(c2cc3c(cc2F)c(=O)c(C(=O)O)cn3C2CC2)CC1	108% (inactive)
CCCCn1c(O)c(/C=C2/C=CC=N2)c(=O)[nH]c1=O	82.2% (inactive)
COC(=O)C(O)(c1ccc(NC(=S)NC(=O)c2ccccc2)cc1)C(F)(F)F (stereo not drawn)	99.3% (inactive)
CCOC(=O)CCSc1n[nH]c(=S)s1	120% (inactive)
COC(=O)CN(C#N)c1nc(N(C)C)nc(N(C)C)n1	96.9% (inactive)
Cc1ccc2nc3c(c(N)c2c1)CCN3c1ccccc1	85.9% (inactive)
O=C(c1cc([N+](=O)[O-])cc([N+](=O)[O-])c1)N(Cc1nnc(-c2ccccc2Cl)o1)C1CC1	78.9% (inactive)
CCn1cc(/C=N\NC(=O)c2ccc(F)cc2)cn1	109% (inactive)
COc1ccc(C(=O)Nc2ccccc2C(=O)N/N=C/c2ccco2)cc1	94.1% (inactive)
O=C(COc1ccccc1)Nc1ccc(F)cc1	99.4% (inactive)
O=C(COc1ccc2ccccc2c1)N/N=C/c1ccccn1	101% (inactive)
COc1ccc(C2=NC(=O)/C(=C\c3cc(OC)c(OC)c(OC)c3)O2)cc1	122% (inactive)

SMILES	viability
CSc1nnc(Cc2ccc3c(c2)OCO3)o1	121% (inactive)
Oc1ccccc1-c1nnc(COc2ccccc2)o1	76.9% (inactive)
Cc1ccc(-c2nnc(-c3ccccc3)o2)cc1	103% (inactive)
Cc1cc(C)cc(NC(=O)CCc2ccc(C)o2)c1	84.9% (inactive)
Cn1c(=O)c(Oc2ccc(F)cc2)c(O)c2ccccc21	117% (inactive)
Nc1nnc(SCCCC(=O)c2ccc(Br)cc2)s1	100% (inactive)
CC(C)(C)c1cc(CN2CCC(O)CC2)cc(C(C)(C)C)c1O	108% (inactive)
Cc1cc(C(=O)NNc2cc(Cl)ccc2Cl)no1	102% (inactive)
Cc1ccc(SCCC(=O)OCC(=O)NCC2CCCCC2)cc1	117% (inactive)
Cc1ccccc1OCCC(=O)OCC(=O)NNC(=O)c1cccs1	109% (inactive)
O=C(NNc1ccc([N+](=O)[O-])cc1)C1CC1c1ccccc1 (stereo not drawn)	102% (inactive)
COc1cc(/C=N/NC(=O)c2ccncc2)ccc1OC(=O)c1cccc(F)c1	106% (inactive)
O=C(N/N=C/c1cccc2nccnc12)c1ccncc1	82.7% (inactive)
Cc1ccc(NC(=O)C2CC2c2ccccc2)cc1 (stereo not drawn)	83.2% (inactive)
O=C(COC(=O)c1ccc(Br)o1)NC1CCCCC1	117% (inactive)
CC(/C=C/c1cccc([N+](=O)[O-])c1)=N\NC(=O)c1ccncc1	86.4% (inactive)
O=C(N/N=C/C=C/c1cccc([N+](=O)[O-])c1)c1ccncc1	96% (inactive)
Cc1ccc(CSCCNC(=O)c2cccc([N+](=O)[O-])c2)cc1	94.1% (inactive)
COc1cccc(OCCNC(=O)c2cc([N+](=O)[O-])cc([N+](=O)[O-])c2)c1	98.9% (inactive)
O=C(N/N=C/c1ccccn1)c1cccc([N+](=O)[O-])c1	79.6% (inactive)
FC(F)(F)c1ccc(-c2nnc(-c3cccnc3)o2)cc1	108% (inactive)
